How the values were obtained:
[1] = biological target: T1, Tyrosine-protein kinase ITK/TSK (Homo sapiens) (UniProt Q08881); conditions: at 1 µM;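 further: values are mean percent inhibition of ITK from the GSK PKIS screen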
T1 sequence (whole entry): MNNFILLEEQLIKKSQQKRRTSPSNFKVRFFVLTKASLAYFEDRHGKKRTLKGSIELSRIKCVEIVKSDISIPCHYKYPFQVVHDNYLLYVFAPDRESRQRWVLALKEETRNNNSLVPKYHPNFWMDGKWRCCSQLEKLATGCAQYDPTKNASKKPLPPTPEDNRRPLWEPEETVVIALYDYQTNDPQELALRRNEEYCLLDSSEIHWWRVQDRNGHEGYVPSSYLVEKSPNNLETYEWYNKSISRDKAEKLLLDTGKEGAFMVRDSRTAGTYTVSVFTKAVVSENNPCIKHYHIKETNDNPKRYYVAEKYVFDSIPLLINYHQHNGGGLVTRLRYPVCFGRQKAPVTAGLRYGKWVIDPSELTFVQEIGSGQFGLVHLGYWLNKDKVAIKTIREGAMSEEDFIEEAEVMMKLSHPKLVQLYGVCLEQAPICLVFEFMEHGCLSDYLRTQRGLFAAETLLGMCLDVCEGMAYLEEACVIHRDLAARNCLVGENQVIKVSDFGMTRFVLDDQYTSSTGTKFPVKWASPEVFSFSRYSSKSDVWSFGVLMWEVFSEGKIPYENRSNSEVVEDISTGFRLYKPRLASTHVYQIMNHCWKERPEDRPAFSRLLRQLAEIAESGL

[2] = biological target: Tyrosine-protein kinase JAK1 (Homo sapiens) (UniProt P23458); conditions: at 0.1 µM
Sequence of Tyrosine-protein kinase JAK1 (Homo sapiens) (P23458 whole entry): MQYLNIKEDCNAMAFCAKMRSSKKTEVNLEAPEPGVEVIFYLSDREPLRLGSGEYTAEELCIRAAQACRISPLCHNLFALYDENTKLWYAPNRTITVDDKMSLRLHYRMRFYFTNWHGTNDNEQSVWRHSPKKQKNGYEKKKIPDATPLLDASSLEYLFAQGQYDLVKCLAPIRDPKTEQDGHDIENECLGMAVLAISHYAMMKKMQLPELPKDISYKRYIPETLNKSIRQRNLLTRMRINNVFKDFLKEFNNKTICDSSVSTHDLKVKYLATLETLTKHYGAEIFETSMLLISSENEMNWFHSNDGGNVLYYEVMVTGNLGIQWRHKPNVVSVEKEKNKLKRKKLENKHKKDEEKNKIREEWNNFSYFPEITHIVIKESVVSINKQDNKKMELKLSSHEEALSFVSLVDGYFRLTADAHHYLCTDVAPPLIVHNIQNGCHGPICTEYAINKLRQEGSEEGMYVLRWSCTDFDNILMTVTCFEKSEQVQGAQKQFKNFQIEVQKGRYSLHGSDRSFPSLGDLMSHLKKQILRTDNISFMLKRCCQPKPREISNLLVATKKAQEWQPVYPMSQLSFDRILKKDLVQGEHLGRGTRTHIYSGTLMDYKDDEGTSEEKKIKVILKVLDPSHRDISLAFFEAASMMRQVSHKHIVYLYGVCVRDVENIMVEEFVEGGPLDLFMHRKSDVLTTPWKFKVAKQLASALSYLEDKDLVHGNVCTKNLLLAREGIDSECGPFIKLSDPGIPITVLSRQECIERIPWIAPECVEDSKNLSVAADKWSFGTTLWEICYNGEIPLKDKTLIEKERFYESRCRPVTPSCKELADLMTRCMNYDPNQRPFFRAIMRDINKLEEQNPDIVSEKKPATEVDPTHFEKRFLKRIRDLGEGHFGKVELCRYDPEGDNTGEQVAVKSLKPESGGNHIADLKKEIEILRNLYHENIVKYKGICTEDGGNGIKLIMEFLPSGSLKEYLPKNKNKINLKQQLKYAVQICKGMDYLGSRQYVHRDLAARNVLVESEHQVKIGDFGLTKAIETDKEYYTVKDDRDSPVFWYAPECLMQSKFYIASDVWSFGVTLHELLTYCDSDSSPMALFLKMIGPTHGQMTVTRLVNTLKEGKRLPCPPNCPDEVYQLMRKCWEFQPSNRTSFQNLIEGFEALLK

[3] = biological target: Tyrosine-protein kinase JAK1 (Homo sapiens) (UniProt P23458); conditions: at 1 µM
[4] = biological target: Tyrosine-protein kinase JAK2 (Homo sapiens) (UniProt O60674); conditions: at 0.1 µM
Sequence of Tyrosine-protein kinase JAK2 (Homo sapiens) (O60674 whole entry): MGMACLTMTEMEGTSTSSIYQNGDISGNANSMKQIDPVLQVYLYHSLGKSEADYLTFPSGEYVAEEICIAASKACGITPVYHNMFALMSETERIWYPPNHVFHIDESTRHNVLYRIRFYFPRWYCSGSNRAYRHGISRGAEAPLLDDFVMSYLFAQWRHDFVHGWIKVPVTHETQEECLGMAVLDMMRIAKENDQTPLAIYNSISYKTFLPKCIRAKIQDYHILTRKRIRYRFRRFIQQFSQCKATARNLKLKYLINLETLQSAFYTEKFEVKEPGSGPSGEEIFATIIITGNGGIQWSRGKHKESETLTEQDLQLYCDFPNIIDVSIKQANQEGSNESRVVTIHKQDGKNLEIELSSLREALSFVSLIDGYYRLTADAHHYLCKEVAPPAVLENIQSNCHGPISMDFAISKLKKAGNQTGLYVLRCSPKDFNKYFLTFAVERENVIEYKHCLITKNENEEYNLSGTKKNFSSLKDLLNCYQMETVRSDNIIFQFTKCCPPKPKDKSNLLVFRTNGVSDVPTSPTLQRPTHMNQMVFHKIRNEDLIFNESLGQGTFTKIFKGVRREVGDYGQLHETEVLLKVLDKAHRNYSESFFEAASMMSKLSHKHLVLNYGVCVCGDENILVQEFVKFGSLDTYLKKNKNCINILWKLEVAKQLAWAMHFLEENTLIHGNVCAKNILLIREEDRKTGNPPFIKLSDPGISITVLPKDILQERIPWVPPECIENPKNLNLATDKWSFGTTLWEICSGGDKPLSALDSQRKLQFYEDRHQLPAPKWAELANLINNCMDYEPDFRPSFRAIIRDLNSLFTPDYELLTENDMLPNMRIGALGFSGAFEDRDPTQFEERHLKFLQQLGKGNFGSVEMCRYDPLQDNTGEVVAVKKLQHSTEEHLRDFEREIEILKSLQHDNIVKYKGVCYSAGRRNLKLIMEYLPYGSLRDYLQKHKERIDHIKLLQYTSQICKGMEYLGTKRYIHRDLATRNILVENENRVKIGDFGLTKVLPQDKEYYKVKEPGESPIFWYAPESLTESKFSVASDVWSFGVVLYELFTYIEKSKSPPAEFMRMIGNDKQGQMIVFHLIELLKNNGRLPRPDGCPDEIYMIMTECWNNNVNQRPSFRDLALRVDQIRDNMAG

[5] = biological target: Tyrosine-protein kinase JAK2 (Homo sapiens) (UniProt O60674); conditions: at 1 µM
[6] = biological target: T2, Tyrosine-protein kinase JAK3 (Homo sapiens) (UniProt P52333); conditions: at 0.1 µM
T2 sequence (whole entry): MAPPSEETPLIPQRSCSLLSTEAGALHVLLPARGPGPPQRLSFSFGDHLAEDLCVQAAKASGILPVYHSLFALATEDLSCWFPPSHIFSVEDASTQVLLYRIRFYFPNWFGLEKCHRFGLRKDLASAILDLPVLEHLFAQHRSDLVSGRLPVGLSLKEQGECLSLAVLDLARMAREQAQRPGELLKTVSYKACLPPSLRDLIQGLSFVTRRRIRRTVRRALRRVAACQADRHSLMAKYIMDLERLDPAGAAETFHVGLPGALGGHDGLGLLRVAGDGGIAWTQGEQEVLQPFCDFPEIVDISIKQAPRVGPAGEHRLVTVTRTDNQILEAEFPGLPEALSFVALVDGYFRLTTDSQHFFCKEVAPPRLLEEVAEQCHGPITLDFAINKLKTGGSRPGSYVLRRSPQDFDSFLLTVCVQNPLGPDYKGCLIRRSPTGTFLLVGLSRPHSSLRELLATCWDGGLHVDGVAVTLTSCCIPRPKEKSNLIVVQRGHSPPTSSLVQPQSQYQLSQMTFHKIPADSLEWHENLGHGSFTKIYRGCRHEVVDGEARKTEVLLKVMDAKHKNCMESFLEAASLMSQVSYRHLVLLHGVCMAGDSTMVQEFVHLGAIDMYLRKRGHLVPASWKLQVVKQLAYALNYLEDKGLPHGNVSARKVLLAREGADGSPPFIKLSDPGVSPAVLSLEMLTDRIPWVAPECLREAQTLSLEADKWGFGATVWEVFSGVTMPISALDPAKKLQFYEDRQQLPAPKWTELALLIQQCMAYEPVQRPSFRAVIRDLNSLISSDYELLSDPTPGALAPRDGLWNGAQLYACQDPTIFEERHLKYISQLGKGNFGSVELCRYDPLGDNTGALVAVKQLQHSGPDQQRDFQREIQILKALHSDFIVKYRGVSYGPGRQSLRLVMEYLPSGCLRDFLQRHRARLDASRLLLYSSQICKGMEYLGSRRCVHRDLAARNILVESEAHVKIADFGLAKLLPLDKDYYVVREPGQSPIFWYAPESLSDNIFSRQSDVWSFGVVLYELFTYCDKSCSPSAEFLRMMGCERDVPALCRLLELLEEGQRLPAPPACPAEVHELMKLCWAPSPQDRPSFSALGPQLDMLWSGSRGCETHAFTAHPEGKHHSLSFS

[7] = biological target: T2, Tyrosine-protein kinase JAK3 (Homo sapiens); conditions: at 1 µM
[8] = biological target: Vascular endothelial growth factor receptor 2 (Homo sapiens) (UniProt P35968); conditions: at 0.1 µM
Sequence of Vascular endothelial growth factor receptor 2 (Homo sapiens) (P35968 whole entry): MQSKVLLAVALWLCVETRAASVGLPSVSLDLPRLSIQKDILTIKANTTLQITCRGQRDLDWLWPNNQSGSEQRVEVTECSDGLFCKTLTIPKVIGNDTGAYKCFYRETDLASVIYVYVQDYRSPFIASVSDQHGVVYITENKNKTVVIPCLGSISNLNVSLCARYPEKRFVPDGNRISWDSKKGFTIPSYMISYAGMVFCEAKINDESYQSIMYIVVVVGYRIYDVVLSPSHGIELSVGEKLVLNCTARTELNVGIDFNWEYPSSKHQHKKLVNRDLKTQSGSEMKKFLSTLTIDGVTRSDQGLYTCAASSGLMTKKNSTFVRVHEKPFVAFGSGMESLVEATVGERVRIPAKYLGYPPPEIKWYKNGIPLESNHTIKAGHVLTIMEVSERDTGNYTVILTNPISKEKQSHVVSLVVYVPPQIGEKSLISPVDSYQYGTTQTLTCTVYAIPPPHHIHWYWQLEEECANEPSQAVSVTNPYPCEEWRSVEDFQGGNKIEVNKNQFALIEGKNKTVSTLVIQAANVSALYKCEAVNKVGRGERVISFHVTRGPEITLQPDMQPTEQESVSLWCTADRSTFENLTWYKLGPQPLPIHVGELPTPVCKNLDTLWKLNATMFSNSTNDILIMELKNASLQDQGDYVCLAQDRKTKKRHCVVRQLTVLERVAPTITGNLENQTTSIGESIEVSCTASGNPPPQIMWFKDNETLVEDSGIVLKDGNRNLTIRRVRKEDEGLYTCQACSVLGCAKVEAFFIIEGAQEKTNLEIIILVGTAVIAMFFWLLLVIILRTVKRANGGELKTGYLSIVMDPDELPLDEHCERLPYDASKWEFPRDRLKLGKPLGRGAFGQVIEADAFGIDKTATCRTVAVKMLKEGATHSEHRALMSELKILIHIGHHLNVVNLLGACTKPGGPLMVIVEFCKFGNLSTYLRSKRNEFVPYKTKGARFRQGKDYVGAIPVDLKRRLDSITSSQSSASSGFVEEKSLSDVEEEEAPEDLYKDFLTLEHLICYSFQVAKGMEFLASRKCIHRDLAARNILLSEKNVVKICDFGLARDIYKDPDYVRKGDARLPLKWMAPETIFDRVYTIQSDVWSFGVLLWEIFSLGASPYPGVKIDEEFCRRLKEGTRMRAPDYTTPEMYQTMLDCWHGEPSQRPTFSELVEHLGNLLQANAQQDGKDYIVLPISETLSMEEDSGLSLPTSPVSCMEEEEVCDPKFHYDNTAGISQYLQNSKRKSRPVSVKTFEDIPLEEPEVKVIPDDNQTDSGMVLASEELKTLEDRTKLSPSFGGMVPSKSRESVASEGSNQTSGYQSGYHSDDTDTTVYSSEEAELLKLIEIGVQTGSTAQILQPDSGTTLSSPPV

[9] = biological target: Vascular endothelial growth factor receptor 2 (Homo sapiens) (UniProt P35968); conditions: at 1 µM
[10] = biological target: Mast/stem cell growth factor receptor Kit (Homo sapiens) (UniProt P10721); conditions: at 0.1 µM
[11] = biological target: Mast/stem cell growth factor receptor Kit (Homo sapiens) (UniProt P10721); conditions: at 1 µM
[12] = system: Mast/stem cell growth factor receptor Kit (Homo sapiens), P10721 [D816V]; conditions: at 0.1 µM
[13] = system: Mast/stem cell growth factor receptor Kit (Homo sapiens), P10721 [D816V]; conditions: at 1 µM
[14] = system: Mast/stem cell growth factor receptor Kit (Homo sapiens), P10721 [T670I]; conditions: at 0.1 µM
[15] = system: Mast/stem cell growth factor receptor Kit (Homo sapiens), P10721 [T670I]; conditions: at 1 µM
[16] = system: Mast/stem cell growth factor receptor Kit (Homo sapiens), P10721 [V560G]; conditions: at 0.1 µM
[17] = system: Mast/stem cell growth factor receptor Kit (Homo sapiens), P10721 [V560G]; conditions: at 1 µM
[18] = biological target: Tyrosine-protein kinase Lck (Homo sapiens) (UniProt P06239); conditions: at 0.1 µM
Sequence of Tyrosine-protein kinase Lck (Homo sapiens) (P06239 2-509 limits assumed): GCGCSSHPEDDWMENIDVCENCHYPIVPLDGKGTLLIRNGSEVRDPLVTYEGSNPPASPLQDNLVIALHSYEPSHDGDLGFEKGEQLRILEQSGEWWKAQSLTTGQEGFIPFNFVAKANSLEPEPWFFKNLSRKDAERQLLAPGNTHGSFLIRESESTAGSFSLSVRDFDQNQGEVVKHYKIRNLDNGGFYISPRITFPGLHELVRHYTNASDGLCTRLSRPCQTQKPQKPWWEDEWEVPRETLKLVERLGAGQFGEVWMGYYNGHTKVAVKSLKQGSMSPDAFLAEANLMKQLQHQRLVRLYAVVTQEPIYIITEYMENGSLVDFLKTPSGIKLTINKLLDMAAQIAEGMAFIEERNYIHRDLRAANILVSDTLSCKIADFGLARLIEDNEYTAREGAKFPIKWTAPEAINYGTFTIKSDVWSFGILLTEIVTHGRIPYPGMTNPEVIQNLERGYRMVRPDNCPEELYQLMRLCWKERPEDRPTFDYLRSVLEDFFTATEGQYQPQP

[19] = biological target: Tyrosine-protein kinase Lck (Homo sapiens) (UniProt P06239); conditions: at 1 µM
[20] = biological target: Leukocyte tyrosine kinase receptor (Homo sapiens) (UniProt P29376); conditions: at 0.1 µM
Sequence of Leukocyte tyrosine kinase receptor (Homo sapiens) (P29376 whole entry): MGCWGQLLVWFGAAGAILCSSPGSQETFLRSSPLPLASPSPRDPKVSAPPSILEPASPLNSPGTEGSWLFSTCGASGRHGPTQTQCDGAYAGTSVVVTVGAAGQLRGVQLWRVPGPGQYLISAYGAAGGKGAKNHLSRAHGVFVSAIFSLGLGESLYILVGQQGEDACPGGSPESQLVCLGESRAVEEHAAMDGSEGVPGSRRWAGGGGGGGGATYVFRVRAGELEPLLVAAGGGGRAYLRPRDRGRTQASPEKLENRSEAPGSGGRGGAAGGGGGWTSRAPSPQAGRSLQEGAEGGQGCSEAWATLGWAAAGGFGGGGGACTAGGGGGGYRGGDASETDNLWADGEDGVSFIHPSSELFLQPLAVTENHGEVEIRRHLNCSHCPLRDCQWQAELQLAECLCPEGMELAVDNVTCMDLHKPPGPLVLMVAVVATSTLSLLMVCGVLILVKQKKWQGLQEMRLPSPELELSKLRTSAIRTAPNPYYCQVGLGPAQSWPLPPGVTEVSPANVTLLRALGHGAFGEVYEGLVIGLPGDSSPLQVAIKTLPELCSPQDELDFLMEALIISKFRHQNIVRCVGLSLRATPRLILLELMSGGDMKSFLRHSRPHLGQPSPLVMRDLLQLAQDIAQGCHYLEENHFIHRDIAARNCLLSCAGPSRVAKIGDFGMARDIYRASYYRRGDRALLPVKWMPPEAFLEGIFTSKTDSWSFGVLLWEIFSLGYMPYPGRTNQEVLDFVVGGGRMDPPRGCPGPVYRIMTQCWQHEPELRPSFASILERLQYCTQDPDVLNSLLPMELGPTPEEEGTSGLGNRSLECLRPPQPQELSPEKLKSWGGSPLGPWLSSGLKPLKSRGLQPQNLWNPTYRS

SMILES | inhibition [1] [%] | inhibition [2] [%] | inhibition [3] [%] | inhibition [4] [%] | inhibition [5] [%] | inhibition [6] [%] | inhibition [7] [%] | inhibition [8] [%] | inhibition [9] [%] | inhibition [10] [%] | inhibition [11] [%] | inhibition [12] [%] | inhibition [13] [%] | inhibition [14] [%] | inhibition [15] [%] | inhibition [16] [%] | inhibition [17] [%] | inhibition [18] [%] | inhibition [19] [%] | inhibition [20] [%]
Cn1cc(C=C2C(=O)Nc3cccnc32)c2ccccc21 | 15.7 | 1.61 | -6.11 | 0.37 | 2.77 | -0.5 | 4.53 | 14.7 | 54.8 | 11.3 | 52.7 | 2.87 | 5.81 | 2.37 | 19.8 | -1.28 | 3.99 | 4.03 | 25.5 | 2.72
Cc1nnc(-c2ccc(C)c(-c3ccc(C(=O)Nc4cccc(C#N)c4)cc3)c2)o1 | 0.58 | 1.77 | 6.74 | -0.14 | -0.34 | -1.17 | 1.29 | 3.3 | 7.82 | 5.68 | 6.9 | 2.18 | 2.02 | 0.85 | 1.69 | 0.81 | 2.86 | 1.89 | 2.99 | 2.14
Cc1ccc(C(=O)NC2CCCCC2)cc1-c1ccc(C(=O)NCC2CC2)cc1 | 2.35 | 9.94 | 9.1 | 3.28 | 4.08 | 0.78 | 3.02 | 7.88 | 8.4 | 4.54 | 4.9 | 3.74 | 0.6 | 0.04 | 0.31 | 3.05 | 4.51 | 1.49 | 2.85 | 0.67
CCn1c(-c2nonc2N)nc2cncc(C(=O)N3CCNCC3)c21 | 2.09 | 4.28 | 4.72 | 4.03 | 2.86 | -0.41 | -0.7 | 3.99 | 9.13 | 7.95 | 7.52 | 4.16 | 4.92 | 2.72 | 3.08 | -3.45 | -0.74 | 3.56 | 5.67 | 5.18
COc1cccc(-n2ncc3c(N/N=C/c4cccc(F)c4)ncnc32)c1 | -2.13 | 2.37 | 2.01 | 1.22 | 1.44 | -4.29 | 0.79 | 10.1 | 34.1 | 3.25 | 14.1 | 4.05 | 1.87 | 2.67 | 7.07 | -0.18 | -1.44 | 7.82 | 40.9 | 0.92
COc1cc2ncn(-c3cc(OCc4ccccc4Cl)c(C(N)=O)s3)c2cc1OC | 3.19 | 0.17 | 5.86 | 0.18 | 0.34 | 0.35 | 4.86 | 12.2 | 53.9 | 0.54 | 15.6 | 0.27 | -0.43 | 2.57 | 8.11 | 2.29 | 3.13 | 2.94 | 19 | 1.19
CCn1c(-c2nonc2N)nc2ccncc21 | 0.76 | 1.34 | 6.51 | 0.33 | 0.91 | -1.14 | 2.73 | 1.87 | 2.46 | -0.66 | -2.36 | -0.01 | -2.39 | 0.62 | 3.05 | -0.14 | -0.33 | 1.33 | 2.29 | 1.29
COc1cc2c(cc1Nc1nc(N3CCc4ccccc43)c3cc[nH]c3n1)N(C(=O)CN(C)C)CC2 | 1.52 | -0.01 | -3.36 | 1.69 | 0.18 | 0.19 | 0.18 | 1.11 | 0.21 | 3.11 | 5.18 | 3.89 | 5.06 | 1.21 | 4.61 | 0.64 | 1.28 | 1.15 | 6 | 75.9
Fc1cccc(COc2ccc(Nc3ncnc4cc(-c5ccc[nH]5)sc34)cc2Cl)c1 | -1.9 | 2.84 | 13.6 | 1.26 | 3.62 | -3.97 | -1.5 | 6.01 | 11.8 | 2.16 | 2.05 | 0.67 | 1.62 | 1.82 | 2.49 | 0.61 | 1.53 | -1.91 | 2.29 | 2.11
COc1ccc(-c2nn3ncccc3c2-c2ccnc(Nc3ccc(Cl)c(C(F)(F)F)c3)n2)cc1 | 0.32 | 1.77 | 10.6 | -0.46 | -0.98 | -0.77 | -0.67 | 1.69 | 4.52 | 1.4 | 8.96 | 0.87 | 4.92 | -0.64 | 1.14 | 0.89 | -0.17 | -0.04 | 5.83 | 2.25
CS(=O)(=O)CCN(CC#N)Cc1ccc(-c2ccc3ncnc(Nc4ccc(OCc5cccc(F)c5)c(Cl)c4)c3c2)o1 | -3.44 | 0.62 | 1.2 | 1.36 | 1.26 | -5.68 | -5.16 | 4.09 | 7.7 | -0.23 | 0.7 | 3.19 | 2.53 | 2.04 | 0.88 | -0.55 | -2.04 | -1.83 | -3.92 | 1.4
CCn1c(-c2nonc2N)nc2c(C#CC(C)(C)O)nc(OC[C@@H](N)c3ccccc3)cc21 | 0.95 | -3.77 | 2.1 | 0.33 | 6.32 | 1.24 | 4.39 | 35.1 | 71.2 | -1.3 | 2.86 | -1.77 | 1.93 | -1.49 | -0.45 | 2.19 | 2.43 | -1.85 | 0.18 | 0.55
CS(=O)(=O)CCNCc1ccc(-c2ccc3ncnc(Nc4ccc(OCc5ccccc5)c(Cl)c4)c3c2)o1 | 1.43 | -0.15 | 1.78 | -0.29 | 1.05 | 0.91 | 2.44 | 6.23 | 14.2 | 2.73 | 1.79 | 0.03 | 2.97 | 1.42 | 1.36 | 7.05 | 1.37 | 1.77 | 9.7 | 0.32

Source: ChEMBL document CHEMBL1961873, “Compounds: GSK PKIS; Assays: Nanosyn kinase panel” (2012)
